Compound activity from PubChem.
Hits are enriched below; roughly 2.3% of the tested compounds scored in any of these assays.
A549 viability: counter-screen for Nrf2 inhibitors: cytotoxicity in A549 cells. A549 ARE-Fluc cells, CellTiter-Fluor viability, 18-24 h. actives 0.16% (n = 390,000). Potency, µM (series often up to 46 µM), most hits filed as inhibitors
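A549 ARE-Fluc cells in 5% FBS OPTI-MEM, 5000 cells/well, rested 2 h then exposed to compounds in concentration-response for 18-24 h at 37 °C. Viability by CellTiter-Fluor fluorescence (Ex 405/Em 525) after 30 min; luciferase luminescence (BugLite, 15 min, RT) read afterwards.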
Nrf2 activator: Nrf2 pathway activation; AREc32 ARE-luciferase reporter (MCF7-derived line), luminescence, 24 h; Potency, µM (series often up to 46.1 µM), usual class: activators; actives 0.31% (n = 410,000); also: nearly all actives have a fitted effect of over 65% in size
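AREc32 cells carrying an ARE-driven firefly luciferase reporter were seeded at 1000 cells/well in OPTI-MEM with 5% FBS, then exposed to compound for 24 hr at 37 deg C. Luminescence was read with Steady-Glo after 30 min at RT.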
Nrf2 inh: blocks Nrf2 signaling | A549 ARE-Fluc reporter, luciferase luminescence, 18-24 h | Potency, µM (titrated, usually from 46 µM), hits mostly inhibitors | actives 2.1% (n = 360,000); also: nearly all actives have a fitted effect of over 60% in size
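Nrf2 activity is the BugLite luminescence, read 15 min after reagent at room temperature, following CellTiter-Fluor cytotoxicity readout (30 min, 37C). Compound titrations were applied for 18-24 h to 5000 A549 ARE_Fluc cells/well in 5% FBS OPTI-MEM.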
IL-2 act: activators of IL-2; IL-2 activation reporter assay, cell-based qHTS; stimulated with anti-CD3/CD4/CD28 beads; in transgenic mouse T cells; activation, % (series mostly up to about 46 µM); actives 0.065% (n = 360,000); in the data active = activation above about 50%; inconclusive = mostly about 30% to 49%
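Screening format: compound pinned onto unstimulated transgenic mouse T cells, 60 min incubation, then anti-CD3/anti-CD4/anti-CD28 bead stimulation for 18 hours at 37 degrees C, followed by EGFP and DsRed detection.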
Hits are given with their value; i = inactive; ? = inconclusive; nt = no result given; [ ] = dose if it differs, or a comment. Unless noted, calls follow the shape of the dose curve; as a rule, active = well fitted curve in the direction sought with a large enough effect; inconclusive = small, poorly fitted or top-dose-only effect, or another doubt; inactive = no such curve, though single readings can be large; an effect the other way counts as inactive or inconclusive.

SMILES	A549 viability	Nrf2 activator	Nrf2 inh	IL-2 act
COC(=O)C1CN(C#N)N(c2ccc(Cl)cc2)C12c1ccccc1-c1ccccc12 (configuration not stated)	?	i	18.4µM	i
CSc1ccccc1NC(=O)CN(C)CC(=O)c1[nH]c(C)c(C(C)=O)c1C	i	i	?	i
CCOc1cc(/C=N/NC(=O)c2cccs2)ccc1OC(=O)N1CCOCC1	i	i	?	i
CCN(CC)c1ccc(N=Cc2c(O)n(Cc3ccco3)c(=O)[nH]c2=O)cc1	i	i	i	83.9
CC(=O)N1CCc2cc(S(=O)(=O)N3CCN(c4ccc(C)cc4)C(C)C3)ccc21 (configuration not stated)	i	i	16.4µM	nt
CC(=O)O[C@H]1C[C@@H]2OC3C=C(C)CCC3(C)[C@@]1(C)[C@@]21CO1 (some centres not stated)	nt	i	6.51µM	i
CC(=O)N1CCN(c2ccc(OC[C@H]3CO[C@](Cn4ccnc4)(c4ccc(Cl)cc4Cl)O3)cc2)CC1	i	i	18.4µM	i
COCCCNC(=O)c1c(NC(=O)c2ccco2)n(Cc2ccccc2)c2nc3ccccc3nc12	i	15.8µM	i	i
C=C1C(=O)O[C@H]2C[C@@H](C)[C@@H]3C=CC(=O)[C@@]3(C)C[C@H]12	?	i	20.6µM	i
CCc1ccc(CNC(=O)C2CCN(C(=O)c3ccc(-n4c(C)cc5ccccc54)s3)CC2)cc1	i	i	18.4µM	nt
COC(=O)C1=C(c2ccc(-c3ccccc3)c(F)c2)C[C@@H]2CC[C@H]1N2C(=O)NC1Cc2ccccc2C1	i	i	?	i
COC(=O)c1ccc(NC(=O)CSc2nc3ccc(N4C(=O)C5C6C=CC(C6)C5C4=O)cc3s2)cc1 (configuration not stated)	?	i	18.4µM	i
CCN(CCCl)c1cc(CN(C)C)cc(NC(=O)c2ccc(C(=O)Nc3cc(CN(C)C)cc(N(CC)CCCl)c3)cc2)c1	13µM	i	2.91µM	i
NC(=O)c1ccc(N=Cc2c(O)n(Cc3ccco3)c(=O)[nH]c2=O)cc1	i	i	i	i
C[C@]12CCC3C(CC[C@H]4C[C@@H](O)CC[C@]34C)[C@H]1C=CC2=O (some centres not stated)	i	22.4µM	?	i
COc1cccc(CSc2nc(-c3ccccc3OC)nc3c2Cc2c(CO)cnc(C)c2O3)c1	i	i	?	nt
CCOc1ccc(NCc2cccn2-c2nnc(N3CCC(C(=O)NCC(C)c4ccccc4)CC3)s2)cc1 (configuration not stated)	i	i	14.6µM	nt
CCN(CC)C(=O)c1ccc(NC(=O)c2cccc(C(F)(F)F)c2)cc1	i	i	i	i
COC(=O)C1=C(c2ccc(-c3ccccc3)c(F)c2)C[C@@H]2CC[C@H]1N2C(=O)N1CCC(C)CC1	i	i	16.4µM	i
COCCNC(=O)c1c(NC(=O)c2ccc(Br)o2)n(Cc2ccccc2)c2nc3ccccc3nc12	i	i	i	i
O=C(Nc1ccccc1F)Oc1cccc(OC(=O)Nc2ccccc2F)c1	i	i	?	i
COC(=O)C1=C(c2ccc(-c3ccccc3)c(F)c2)C[C@@H]2CC[C@H]1N2C(=O)N1CCc2cc(OC)c(OC)cc2C1	i	i	16.4µM	i
Cn1c(=O)oc2cc(NC(=O)CCl)ccc21	i	7.94µM	?	i
COc1ccc(CCNc2nc3c(c(=O)n(C)c(=O)n3C)n2Cc2ccc(F)cc2)cc1OC	i	i	16.4µM	nt
C[C@]12CCC3[C@@H](CC[C@@H]4C[C@H](O)CC[C@]34C)[C@@H]1CCC2=O (some centres not stated)	i	i	i	i
SMILES	A549 viability	Nrf2 activator	Nrf2 inh	IL-2 act
COCCNC(=O)N1[C@H]2CC[C@@H]1C(C(=O)OC)=C(c1ccc(-c3ccccc3)c(F)c1)C2	i	i	18.4µM	i
Cc1ccc(NCc2cccn2-c2nnc(N3CCC(C(=O)NCc4ccc(OC(C)C)cc4)CC3)s2)cc1	i	i	25.9µM	nt
COC(=O)C(NC(C)=O)(Nc1nc2c(C)cc(C)cc2s1)C(F)(F)F (configuration not stated)	?	i	?	i
COC(=O)C1=C(c2ccc(-c3ccccc3)c(F)c2)C[C@@H]2CC[C@H]1N2C(=O)N1CCCC1	i	i	20.6µM	i
O=S(=O)(c1ccc(Cl)cc1)N1CCC(n2cnc3cc(C(F)(F)F)ccc32)CC1	i	i	?	i
CC(C)(C)c1ccc(CSc2cnn(C(C)(C)C)c(=O)c2Cl)cc1	i	i	0.146µM	i
COC(=O)C1=C(c2ccc(-c3ccccc3)c(F)c2)C[C@@H]2CC[C@H]1N2C(=O)NCC1CC1	?	i	13µM	i
COC(=O)C(O)(c1ccc(NC(=O)Oc2ccccc2)cc1)C(F)(F)F (configuration not stated)	i	i	i	i
Cc1ccc(S(=O)(=O)c2nnn3c2nc(N2CCC(C(N)=O)CC2)c2cc(Cl)ccc23)cc1C	i	i	?	nt
COC(=O)C1=C(c2ccc(-c3ccccc3)c(F)c2)C[C@@H]2CC[C@H]1N2C(=O)N1CCCCC1	i	i	?	i
COc1ccc(CCNC(=O)c2ccc3c(c2)CCN3S(=O)(=O)c2ccc(C)cc2)cc1OC	i	i	?	nt
CCOc1ccc(NCc2cccn2-c2nnc(N3CCC(C(=O)NCc4ccc(C)cc4)CC3)s2)cc1	i	i	?	nt
Cn1c(=O)oc2cc(S(=O)(=O)CCC(=O)NCCc3ccccc3)ccc21	i	i	?	i
C=C1C(=O)OC2CC(C)C3C=CC(=O)C3(C)C(O)C12 (configuration not stated)	10.3µM	i	5.8µM	i
CCCCN1CCS(=O)(=O)N(Cc2ccccc2Br)CC(C(=O)OC)C1 (configuration not stated)	i	?	i	i
CC[C@@H](C(=O)[C@@H](C)[C@@H](O)[C@H](C)[C@@H]1O[C@@H]([C@@H](CC)C(=O)O)CC[C@@H]1C)[C@H]1O[C@]2(C=C[C@@H](O)[C@]3(CC[C@@](C)([C@H]4CC[C@](O)(CC)[C@H](C)O4)O3)O2)[C@H](C)C[C@@H]1C	4.61µM	i	1.46µM	i
CC(C)c1ccc(Cc2cn3cc(-c4cc5ccccc5oc4=O)nc3s2)cc1	i	i	?	nt
CCOC(=O)c1c(C)[nH]c(C)c1S(=O)(=O)NCC(=O)N1CCN(c2cc(Cl)ccc2C)CC1	i	i	?	nt
COC(=O)C1=C(c2ccc(-c3ccccc3)c(F)c2)C[C@@H]2CC[C@H]1N2C(=O)NCCOc1ccccc1	?	i	18.4µM	i
CN(C)S(=O)(=O)c1ccc(C(=O)NNc2nc(-c3ccccc3)c3cc(Br)ccc3n2)cc1	i	i	13µM	i
CNc1ccc2oc(C[C@H]3O[C@@]4(CC[C@H]3C)O[C@H]([C@H](C)C(=O)c3ccc[nH]3)[C@H](C)C[C@H]4C)nc2c1C(=O)O	3.66µM	i	1.16µM	i
COC(=O)C(O)(c1ccc(NC(=S)NC(=O)c2ccccc2)cc1)C(F)(F)F (configuration not stated)	i[1.84 µM]	i	16.4µM	i
